Measurements as given in the supplement of paper PMC8975748.
Structures can show the parent of a compound that is named as a salt. ± gives the standard deviation of the averaged measurements.

Key:
[1] = test system: Saccharomyces cerevisiae BY4741 SeMeCo community; assay: mean cell size (pixel area) (pixels); higher = larger cells; details: 10 µM; 24 h; SM minimal medium
Summary of the method: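 A four-plasmid fluorescent Saccharomyces cerevisiae BY4741 community was tested; each plasmid complements one auxotrophy and carries a fluorescent marker. An overnight preculture at OD600 = 1.0 was diluted to OD600 = 0.3, and 70 µl was added to 384-well plates acoustically predosed with drug (final 10 µM) in SM medium for 24 h. Cells were fixed with paraformaldehyde and imaged by automated confocal microscopy, with analysis in Harmony. Mean cell pixel area per well is averaged over 3 replicates. Same SeMeCo high-content imaging drug screen: Selleck FDA-approved drugs at 10 µM, 24 h in SM medium, 384-well plates, 3 replicates.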

[2] = test system: Saccharomyces cerevisiae BY4741 SeMeCo community; assay: z-score of prototroph abundance vs DMSO median; higher = larger share of this subpopulation than in DMSO controls; details: 10 µM; 24 h; SM minimal medium; subpopulation (auxotrophy): Prototroph
Summary of the method: (§1)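 Four plasmids, each restoring a single auxotrophy and encoding a distinct fluorescent protein, were carried by a Saccharomyces cerevisiae BY4741 community. After overnight growth to OD600 1.0 and dilution to 0.3, 70 µl per well was grown for 24 h in minimal SM medium on 384-well plates acoustically predosed with library drugs at 10 µM final. Following paraformaldehyde fixation, automated confocal microscopy was used, with single-auxotroph fluorescent strains defining thresholds and autofluorescence correction. Subpopulation abundance was then scored as a z-score against the vehicle-well median.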

[3] = test system: Saccharomyces cerevisiae BY4741 SeMeCo community; assay: z-score of subpopulation abundance vs DMSO median, subpopulation auxotrophic for M; higher = larger share of this subpopulation than in DMSO controls; details: 10 µM; 24 h; SM minimal medium; subpopulation (auxotrophy): M
Summary of the method: as §1

[4] = test system: Saccharomyces cerevisiae BY4741 SeMeCo community; assay: z-score of subpopulation abundance vs DMSO median, subpopulation auxotrophic for L; higher = larger share of this subpopulation than in DMSO controls; details: 10 µM; 24 h; SM minimal medium; subpopulation (auxotrophy): L
Summary of the method: as §1

[5] = test system: Saccharomyces cerevisiae BY4741 SeMeCo community; assay: z-score of subpopulation abundance vs DMSO median, subpopulation auxotrophic for U; higher = larger share of this subpopulation than in DMSO controls; details: 10 µM; 24 h; SM minimal medium; subpopulation (auxotrophy): U
Summary of the method: as §1

[6] = test system: Saccharomyces cerevisiae BY4741 SeMeCo community; assay: z-score of subpopulation abundance vs DMSO median, subpopulation auxotrophic for LU; higher = larger share of this subpopulation than in DMSO controls; details: 10 µM; 24 h; SM minimal medium; subpopulation (auxotrophy): LU
Summary of the method: as §1

[7] = test system: Saccharomyces cerevisiae BY4741 SeMeCo community; assay: z-score of subpopulation abundance vs DMSO median, subpopulation auxotrophic for LM; higher = larger share of this subpopulation than in DMSO controls; details: 10 µM; 24 h; SM minimal medium; subpopulation (auxotrophy): LM
Summary of the method: as §1

[8] = test system: Saccharomyces cerevisiae BY4741 SeMeCo community; assay: z-score of subpopulation abundance vs DMSO median, subpopulation auxotrophic for HU; higher = larger share of this subpopulation than in DMSO controls; details: 10 µM; 24 h; SM minimal medium; subpopulation (auxotrophy): HU
Summary of the method: as §1

[9] = test system: Saccharomyces cerevisiae BY4741 SeMeCo community; assay: z-score of subpopulation abundance vs DMSO median, subpopulation auxotrophic for UM; higher = larger share of this subpopulation than in DMSO controls; details: 10 µM; 24 h; SM minimal medium; subpopulation (auxotrophy): UM
Summary of the method: as §1

[10] = test system: Saccharomyces cerevisiae BY4741 SeMeCo community; assay: z-score of subpopulation abundance vs DMSO median, subpopulation auxotrophic for HL; higher = larger share of this subpopulation than in DMSO controls; details: 10 µM; 24 h; SM minimal medium; subpopulation (auxotrophy): HL
Summary of the method: as §1

[11] = test system: Saccharomyces cerevisiae BY4741 SeMeCo community; assay: z-score of subpopulation abundance vs DMSO median, subpopulation auxotrophic for HLU; higher = larger share of this subpopulation than in DMSO controls; details: 10 µM; 24 h; SM minimal medium; subpopulation (auxotrophy): HLU
Summary of the method: as §1

[12] = test system: Saccharomyces cerevisiae BY4741 SeMeCo community; assay: z-score of subpopulation abundance vs DMSO median, subpopulation auxotrophic for HLM; higher = larger share of this subpopulation than in DMSO controls; details: 10 µM; 24 h; SM minimal medium; subpopulation (auxotrophy): HLM
Summary of the method: as §1

[13] = test system: Saccharomyces cerevisiae BY4741 SeMeCo community; assay: z-score of subpopulation abundance vs DMSO median, subpopulation auxotrophic for HUM; higher = larger share of this subpopulation than in DMSO controls; details: 10 µM; 24 h; SM minimal medium; subpopulation (auxotrophy): HUM
Summary of the method: as §1

[14] = test system: Saccharomyces cerevisiae BY4741 SeMeCo community; assay: z-score of subpopulation abundance vs DMSO median, subpopulation auxotrophic for LUM; higher = larger share of this subpopulation than in DMSO controls; details: 10 µM; 24 h; SM minimal medium; subpopulation (auxotrophy): LUM
Summary of the method: as §1

[15] = test system: Saccharomyces cerevisiae BY4741 SeMeCo community; assay: z-score of subpopulation abundance vs DMSO median, subpopulation auxotrophic for HLUM; higher = larger share of this subpopulation than in DMSO controls; details: 10 µM; 24 h; SM minimal medium; subpopulation (auxotrophy): HLUM
Summary of the method: as §1

[16] = test system: Saccharomyces cerevisiae BY4741 SeMeCo community; assay: z-score of subpopulation abundance vs DMSO median, subpopulation auxotrophic for H; higher = larger share of this subpopulation than in DMSO controls; details: 10 µM; 24 h; SM minimal medium; subpopulation (auxotrophy): H
Summary of the method: as §1

[17] = test system: Saccharomyces cerevisiae BY4741 SeMeCo community; assay: z-score of subpopulation abundance vs DMSO median, subpopulation auxotrophic for HM; higher = larger share of this subpopulation than in DMSO controls; details: 10 µM; 24 h; SM minimal medium; subpopulation (auxotrophy): HM
Summary of the method: as §1

| Structure (SMILES) | mean cell size [1] | z-score of prototroph abundance [2] | z-score of subpopulation abundance [3] | z-score of subpopulation abundance [4] | z-score of subpopulation abundance [5] | z-score of subpopulation abundance [6] | z-score of subpopulation abundance [7] | z-score of subpopulation abundance [8] | z-score of subpopulation abundance [9] | z-score of subpopulation abundance [10] | z-score of subpopulation abundance [11] | z-score of subpopulation abundance [12] | z-score of subpopulation abundance [13] | z-score of subpopulation abundance [14] | z-score of subpopulation abundance [15] | z-score of subpopulation abundance [16] | z-score of subpopulation abundance [17] |
| --- | --- | --- | --- | --- | --- | --- | --- | --- | --- | --- | --- | --- | --- | --- | --- | --- | --- |
| Fc1ccc([C@@H]2CCNC[C@H]2COc2ccc3c(c2)OCO3)cc1 [Paroxetine mesylate] | 12.1 ± 0.27 | 0.14 | -0.51 | 0.03 | 0.96 | 0.46 | -0.87 | -0.22 | 0.67 | -0.67 | 0 | 0.34 | -0.17 | -0.39 | -0.05 | – | – |
| COc1ncnc(NS(=O)(=O)c2ccc(N)cc2)c1OC [Sulfadoxine] | 12.47 ± 0.085 | -0.71 | -0.15 | -0.42 | 1.05 | 0.85 | -0.89 | 0.53 | 0.98 | – | 0.31 | 0.02 | 1.04 | -0.34 | – | -0.14 | -0.26 |
| Cc1onc(-c2ccccc2)c1C(=O)N[C@@H]1C(=O)N2[C@@H]1SC(C)(C)[C@@H]2C(=O)O [Oxacillin sodium monohydrate] | 12.04 ± 0.12 | -0.42 | 0.02 | 0.52 | 0.36 | 0.83 | 0.23 | 0.32 | 0.41 | 0.94 | 0.2 | -0.54 | 0.65 | 0.47 | 0.03 | -0.05 | – |
| Cc1c(S(=O)(=O)O)oc2c1C(=O)C(=O)c1c-2ccc2c1CCCC2(C)C [Tanshinone IIA sulfonate (sodium)] | 11.85 ± 0.095 | -0.48 | 1.72 | 0.5 | -1.39 | -0.91 | -0.11 | -2.62 | 1.77 | 4.28 | -0.84 | 3.71 | 0.71 | 1.3 | 1.74 | 1.42 | – |
| Oc1c(Cl)cc(Cl)c2cccnc12 [Chloroxine] | 13.6 ± 0.85 | – | 3.4 | -0.75 | -1.29 | 11.5 | 10.6 | 12.7 | 1.02 | 21.7 | 33.8 | 45.7 | 19.8 | 17.1 | – | 13.2 | 28.2 |
| CO/N=C(\C(=O)N[C@@H]1C(=O)N2C(C(=O)O)=C(CSC(=O)c3ccco3)CS[C@H]12)c1csc(N)n1 [Ceftiofur HCl] | 12.54 ± 0.051 | -0.76 | -0.14 | -0.69 | 1.47 | 1 | -0.53 | 0.85 | 1.05 | -0.8 | 0.02 | 0.11 | 2.38 | -0.05 | 0.19 | – | – |
| CC#C[C@]1(O)CC[C@H]2[C@@H]3CCC4=CC(=O)CCC4=C3[C@@H](c3ccc(N(C)C)cc3)C[C@@]21C [Mifepristone] | 12.3 ± 0.19 | -1.1 | 0.43 | 1.02 | -0.36 | 0.63 | 0.79 | 0.29 | 0.64 | 1.2 | 0.41 | 0.44 | 1.71 | 0.67 | – | 1.2 | 1.66 |
| O=C(O)c1cc(-c2ccc(F)cc2F)ccc1O [Diflunisal] | 13.1 ± 0.14 | 3.54 | -2.15 | 0.56 | -2.37 | -1.6 | -1.23 | – | -3.18 | -0.87 | -0.75 | -0.45 | -2.64 | – | – | -1.33 | -1.55 |
| CCN[C@@H]1C[C@H](N)[C@@H](O[C@H]2OC(CN)=CC[C@H]2N)[C@H](O)[C@H]1O[C@H]1OC[C@](C)(O)[C@H](NC)[C@H]1O [Netilmicin Sulfate] | 12.1 ± 0.17 | -0.66 | 1.38 | -0.06 | 0.67 | 0.47 | 0.44 | 0.01 | 0.17 | -0.24 | 0.09 | 1.14 | 0.71 | 0.72 | – | -0.25 | 0.03 |
| CCCCCCCCc1ccc(CCC(N)(CO)CO)cc1 [Fingolimod] | 12.1 ± 0.37 | 2.04 | -1.67 | -1.22 | -1.09 | -0.72 | -1.42 | -0.71 | -1.44 | -1.71 | -1.65 | -1.02 | -1.31 | -1.47 | – | -0.65 | -1.86 |
| Cn1c([N+](=O)[O-])cnc1COC(N)=O [Ronidazole] | 12.5 ± 0.033 | 1.22 | -0.37 | -0.01 | 0.01 | -0.22 | -0.82 | -1.13 | -0.8 | – | -0.68 | -0.96 | -0.57 | -0.5 | – | -1.34 | -1.32 |
| C[C@@H](CN1CC(=O)NC(=O)C1)N1CC(=O)NC(=O)C1 [Dexrazoxane HCl (ICRF-187, ADR-529)] | 12.49 ± 0.096 | 0.46 | 0.18 | -1.96 | 0.64 | -0.36 | -1.65 | -0.7 | 0.22 | -1.52 | -1.07 | -0.81 | -0.23 | -0.98 | -0.79 | -0.64 | – |
| CCCCc1oc2ccccc2c1C(=O)c1cc(I)c(OCCN(CC)CC)c(I)c1 [Amiodarone HCl] | 11.3 ± 0.26 | -5.29 | 9.41 | -2.82 | – | -1.37 | 1.3 | 4.02 | 9.26 | 3.55 | 4.05 | 5.74 | 4.79 | 6.07 | – | 1.97 | 3.86 |
| Nc1nc2c(ncn2COC(CO)CO)c(=O)[nH]1 [Ganciclovir] | 12.4 ± 0.16 | -0.25 | 0.43 | 0 | 0.17 | -0.06 | -0.15 | – | 0.96 | -0.27 | 0.54 | -0.21 | 0.33 | -0.04 | – | -0.43 | -0.15 |
